Screening results from PubChem BioAssay.
Abeta rescue = restores growth of yeast expressing A-beta42 peptide; yeast expressing A-beta42, growth rescue, OD600, 48 h; response scale: 0% DMSO, 100% iron-clioquinol control; Potency, µM (top dose mostly 46.1 µM), usual class: activators; hit rate 0.063% among 410,000; note: nearly all actives have a fitted effect of over 55% in size
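Yeast A-beta toxicity model in growth medium with pinned compounds, 48 h at 30 C; growth read as absorbance at 600 nm. Normalized to FeCl3/clioquinol equimolar mix (positive) and DMSO (negative).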
BCR signal inh = inhibitors of chronic active B-cell receptor signaling | Potency, µM (highest dose often 46.1 µM), inactives show top-dose activity change, negative = inhibition, most hits filed as inhibitors | ABC-DLBCL IkBa-CBG/CBR reporter, luminescence ratio, 4 h | hit rate 0.05% among 340,000; active = well fitted inhibition curve with a large enough effect in the signal ratio, with a control signal flat, not every such curve was filed as active; inconclusive = small, poorly fitted or top-dose-only effect, or effect the other way, or a change in a side signal; the % refers to the signal ratio;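 note: plate controls were basal doxycycline-induced cells for no effect and cells given 10 µM MG132 for full effect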
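Compounds up to 46 uM were incubated four hours with TMD8 cells whose green CBG68 luciferase is fused to IkappaBalpha; red CBR luminescence normalised the signal, and concentration-effect curves were fitted to fusion, red and ratio data.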
uPA generation = blocks generation of uPA at the cell surface | cell surface uPA generation assay, qHTS | AID 540303 | hit rate 0.31% among 330,000 | Potency, µM (top dose mostly 38.3 µM), for the others: at the top dose activity change, negative = inhibition, most hits filed as inhibitors; active = well fitted inhibition curve with a large enough effect; inconclusive = small, poorly fitted or top-dose-only effect; inactive = no such curve, though single readings can be large or run the other way; tested in mouse RAW 264.7 cells; note: % is set by controls: 0 for no effect and ±100 for the full control effect; nearly all actives have a fitted effect of over 55% in size
TDP-43 yeast inh = rescues yeast growth from TDP-43 toxicity; AID 652104; TDP-43 expressing yeast growth rescue, BacTiter-Glo, 24 h; Potency, µM (titrated, usually from 46.1 µM), inactives show at the top dose growth rescue (activation), usual class: activators; hit rate 1.8% among 410,000; note: % of control where 0% means no effect; nearly all actives have a fitted effect of over 50% in size
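Readout is BacTiter-Glo luminescence of cell growth, so inhibitors register as activators. TDP-43-expressing yeast at OD600=0.02 in galactose medium, after raffinose pregrowth to mid-log, were incubated with compound for 24 hr at 30 deg C.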
aSyn yeast inh = alpha-synuclein toxicity inhibition in yeast. Potency, µM (doses to about 46.1 µM), inactives show top-dose growth rescue (activation), most hits filed as activators. hit rate 0.14% among 370,000. Yeast expressing alpha-synuclein, growth rescue, BacTiter-Glo, 24 h; note: % of control where 0% means no effect; nearly all actives have a fitted effect of over 65% in size
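Readout is rescue of growth in alpha-synuclein-expressing yeast, so inhibitors of toxicity appear as activators. Growth after 24 hr at 30 deg C in galactose medium is quantified by luminescence.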
FUS yeast rescue = FUS proteinopathy suppression in yeast; S. cerevisiae FUS-expressing, growth rescue, OD600, 24 h; Potency, µM (doses to about 76.6 µM), hits mostly activators; hit rate 0.24% among 390,000; AID 1347120;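 note: plate controls were DMSO vehicle for no effect and reference control for full effect; nearly all actives have a fitted effect of over 55% in size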
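Yeast FUS proteinopathy model; galactose-induced FUS (2%), starting OD 0.005. Cpds in dilution series, 24hr, 30C, 99% humidity. Abs 600 nm growth. Pos ctrl CP55940 (top 92uM final); neg ctrl DMSO.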
An asterisk follows results filed as active; i = inactive; ? = inconclusive; . = no result shown; ! = not confirmed by another sample. The list is not random: actives were taken first. Their share in the collection is about 2.3%. Unless noted, calls come from the whole dose curve; as a rule, active = well fitted curve in the direction sought with a large enough effect; inconclusive = small, poorly fitted or top-dose-only effect, or another doubt; inactive = no such curve, though single readings can be large; an effect the other way counts as inactive or inconclusive. Potency is the fitted concentration of half-maximal effect.

SMILES	Abeta rescue	BCR signal inh	uPA generation	TDP-43 yeast inh	aSyn yeast inh	FUS yeast rescue
COc1ccc(NC(=O)N2CCCc3ccccc32)cc1	i	0%	-6%	16%	-1%	i
Cc1cc(Nc2ccccc2)n(-c2nc3ccccc3[nH]2)n1	i	?	-5%	16µM*	10%	i
CNC(=S)/N=C/NOCc1ccc(Cl)cc1Cl	i	11%	-16%	10µM*	-21%	i
Cc1cccc(OCC(=O)Nc2nc3c(s2)CC(C(C)(C)C)CC3)c1C (stereo unspecified)	i	.	.	-17%	.	i
Cc1ccc2oc(C(Cl)(Cl)Cl)cc(=O)c2c1	i	22µM*	?	-16%	-20%	i
Cc1cc(Cl)cc(C)c1OCC(=O)N1CCN(c2ncccn2)CC1	i	?	13%	13µM*	0%	i
CC1=C(C)CS(=O)N(S(=O)(=O)c2ccccc2)C1 (stereo unspecified)	i	?	.	13µM*	-22%	i
Cc1cc(C)cc(NC(=S)NCc2cccs2)c1	i	3%	-6%	5%	-4%	.
CC(=O)Nc1cccc(NC(=O)CSc2nnc(NC(=O)c3ccco3)s2)c1	i	2%	-17%	-4%	1%	.
Cc1noc(/C=C/N(C)C)c1S(=O)(=O)N1CCCC(C(=O)Nc2ccc3c(c2)OCO3)C1 (stereo unspecified)	i	?	?	2%	0%	5.6µM*
COc1ccc(S(=O)(=O)Nc2cccc3c2O[C@H](CN(C)S(=O)(=O)c2ccc(Cl)cc2)[C@H](C)CN([C@H](C)CO)C3=O)cc1	i	-1%	-11%	0%	-7%	10µM*
CCCCOC(=O)c1ccc(NC(=O)CN2C(=O)NC3(CCCCCC3)C2=O)cc1	i	1%	8.9µM*	15%	9%	?
C=CCn1c(C)cc(C(=O)CSc2nc3ccccc3[nH]2)c1C	i	?	.	16%	19%	i
CCCOc1ccc(F)cc1-c1cc(C(=O)NCc2ccco2)[nH]n1	i	.	.	14µM*	?	i
Brc1ccc(OCc2nnnn2-c2ccccc2)cc1	i	-2%	-18%	22µM*	-9%	i
N#CC(c1ccc([N+](=O)[O-])cc1)C(CC(=O)c1ccccc1)c1ccccc1 (stereo unspecified)	i	.	5%	-12%	1%	i
Cc1cccc(C)c1OCC(=O)N/N=C/c1ccc2c(c1)OCO2	i	-19%	-18%	12%	2%	i
COc1ccc(C(=O)c2cc3c(cc2[N+](=O)[O-])OCCO3)cc1	i	-24%	-5%	16%	-2%	i
Cc1cc(Cl)ccc1OCC(=O)NCCOc1nc(N2CCCCC2)nc(N2CCOCC2)n1	i	-2%	1%	6%	-11%	.
COc1cc2cc(C(=O)N3CCOCC3)cc(-c3ccc(C)cc3)c2cc1OC	i	16µM*	4.5µM*	13%	14%	?
CC(C)(C)C(=O)NC(=S)Nc1cc(C(F)(F)F)ccc1N1CCOCC1	i	18%	18%	4%	19%	i
CN(CC(=O)Nc1ccc(Cl)cc1)C(=O)c1sccc1-c1ccccc1	?	1%	3%	22µM*	4%	i
Nc1ccc(C#Cc2ccccc2)cc1	i	-2%	-4%	14µM*	5%	i
O=S(=O)(c1ccc(Cl)cc1)c1snnc1-c1ccccc1	i	?	-9%	?	-5%	i
Clc1cccc(CNc2ncnc3c2nc2n3CCCC2)c1	?	.	.	13µM*	.	i
SMILES	Abeta rescue	BCR signal inh	uPA generation	TDP-43 yeast inh	aSyn yeast inh	FUS yeast rescue
COc1cc(OC)c(C(=O)O/N=C(\N)c2ccc(C)cc2)cc1OC	i	3%	-10%	11µM*	-18%	i
Cc1ccc(C)c(N2CCN(c3ncnc4c3cnn4-c3ccccc3)CC2)c1	i	12%	16%	-5%	1%	i
Fc1ccc(N2CCN(c3ncnc4onc(-c5ccc(Cl)cc5)c34)CC2)cc1	i	.	.	18µM*	.	i
S=c1[nH]c(-c2ccccc2)cn1-c1ccccc1	13µM*	6%	?	13µM*	0%	i
O=C(NNC(=S)Nc1ccccc1)c1cc(-c2cccnc2)nc2ccccc12	i	10%	5%	?	-3%	i
Cn1nc(C(=O)NCc2cccc(Cl)c2)c2c1-c1ccccc1SC2	i	.	.	20µM*	.	i
COc1ccc(-c2nc(CNS(=O)(=O)c3ccc(C)cc3)cs2)cc1	i	.	.	3%	.	i
O=C(Nc1ccc(F)cc1F)N1CCCCCC1	i	-8%	-1%	4%	0%	i
CCCOc1ccc(-c2nc3ccccc3c(=O)o2)cc1	i	.	.	10%	2%	i
Cc1csc(N/N=C/c2ccccc2F)n1	i	-4%	2%	?	-1%	i
CCS(=O)(=O)c1nc2ccccc2n1Cc1ccccc1Cl	i	4%	?	16µM*	-4%	i
COc1ccccc1N1CCN(C(=O)c2cc(-c3ccc(F)cc3)on2)CC1	i	?	4%	13µM*!	-1%	i
FC(F)(F)c1ccc(C2[C@H]3CN(Cc4cccnc4)[C@H](c4ccccc4)C34CC2(c2ccccc2)C4)cc1 (stereo partly specified)	i	1%	-4%	?	-31%	i
OC(COc1ccccc1)Cn1c2ccccc2c2ccccc21 (stereo unspecified)	?	7%	3%	18µM*	22%	.
COC(=O)[C@]12C[C@H](CC(=O)N3CCC(c4ccccc4)CC3)C(=O)N(Cc3ccccc3)C1=C[C@H](COCc1ccccc1)O[C@@H]2C	.	.	.	.	.	13µM*
CC(=O)O[C@]1(C(C)=O)CC[C@H]2[C@@H]3C=C(Cl)C4=CC(=O)CC[C@]4(C)[C@H]3CC[C@@]21C	i	-1%	-13%	12%	6%	i
CCCCCCCCCC[n+]1cccc2c3ccccc3ccc21	i	?	0.71µM*	-70%	-46%	i
COc1ccccc1Cc1c(-c2ccco2)nc2c3ccccc3ccn12	i	.	.	22µM*	1%	i
